# Assay outcomes as filed in PubChem BioAssay.
# ALDH1A1 inh – inhibitors of human aldehyde dehydrogenase 1A1; Potency, µM (titrated, usually from 75.3 µM), most hits filed as inhibitors; Purified ALDH1A1, NADH fluorescence, propionaldehyde substrate; actives 7.3% (n = 220,000)
# IMPase Li inh – IMPase inhibition in cells with lithium potentiation; Potency, µM (top dose mostly 59.4 µM), hits mostly inhibitors; AID 1457; actives 0.35% (n = 210,000); CHO-M1 cells, IP1 TR-FRET (IP-One), carbachol + lithium; active means well fitted curve in the direction sought with a large enough effect; inconclusive means small, poorly fitted or top-dose-only effect, or another doubt; inactive means no such curve, though single readings can be large; an effect the other way counts as inactive or inconclusive;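 further: IP1 builds up when IMPase is blocked and the TR-FRET signal falls; nearly all actives have a fitted effect of over 50% in size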
#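 CHO cells stably expressing M1 receptor (2000/well, cultured 16–30 h) treated 30 min at 37C with compound plus low lithium. Cytosolic IP1 by TR-FRET (665/620 ratio and 620 channel) after 10 min lysis; AC50 by Hill fit.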
# IMPase cell inh – cell-permeable inhibitors of inositol monophosphatase (IMPase); 120,000 tested, under 10 active; inhibition (IP1 accumulation), % at 46.1 µM; CHO-M1 cells, IP1 accumulation, HTRF TR-FRET ratio; AID 901; P97697; active means well fitted curve in the direction sought with a large enough effect in the signal ratio, not every such curve was filed as active; inconclusive means small, poorly fitted or top-dose-only effect, or a change in a side signal; inactive means no such curve, though single readings can be large or run the other way; the % refers to the signal ratio;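 further: cells stimulated with carbachol in lithium chloride buffer; higher means more IMPase inhibition seen as more IP1 and lower FRET ratio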
# Target sequence (P97697 whole entry, looked up): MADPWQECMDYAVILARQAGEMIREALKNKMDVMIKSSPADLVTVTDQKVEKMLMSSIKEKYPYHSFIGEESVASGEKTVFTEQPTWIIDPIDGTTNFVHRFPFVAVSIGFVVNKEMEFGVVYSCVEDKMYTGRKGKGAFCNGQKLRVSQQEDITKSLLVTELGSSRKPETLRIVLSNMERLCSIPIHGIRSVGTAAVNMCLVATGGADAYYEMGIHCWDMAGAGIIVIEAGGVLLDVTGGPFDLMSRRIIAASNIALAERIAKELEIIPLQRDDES
#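 Elevated IP1 in lysates lowers TR-FRET signal (665/620 ratio and 620 channel reported). Cells were CHO-M1, given carbachol (50 uM as added) plus 50mM LiCl, pH 7.4, 30 min, 37C; compounds titrated up to 46 uM; AC50 by Hill equation.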
# PNC inhibitor – inhibitors of perinucleolar compartment assembly. PC3M PTB-GFP, PNC prevalence imaging, 16 h; stronger effect = lower value. actives 3.1% (n = 140,000). activity change (PNC), negative = inhibition, % at 10 µM;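 active means readout at or below -70, meaning at least 70% loss of cells showing the perinucleolar compartment, a nuclear body marking cancer cells; inconclusive means readout between -30 and a set limit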
#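 Compounds are pinned in duplicate onto adhered PC3M cells stably expressing GFP-tagged PTB and incubated 16 h at 37 C. Cells are then fixed, nuclei stained with Hoechst, and PNC-positive cells counted.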
# ALOX12 inhib – blocks human 12-lipoxygenase activity. P18054. purified 12-hLO, xylenol orange hydroperoxide absorbance. Potency, µM (series often up to 57.1 µM), hits mostly inhibitors. actives 0.12% (n = 150,000); active means well fitted curve in the direction sought with a large enough effect; inconclusive means small, poorly fitted or top-dose-only effect, or another doubt; inactive means no such curve, though single readings can be large; an effect the other way counts as inactive or inconclusive; further: nearly all actives have a fitted effect of over 55% in size
#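 150 nM 12hLO, 25 mM Hepes pH 7.0 + 0.01% Triton X-100; cpd preinc 15 min RT; 40 uM arachidonic acid, 30 min RT; Fe-XO 30 min; A573/A405 ratio as read-out.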
# HPGD inh – HPGD (human) dehydrogenase inhibition. purified HPGD, NADH fluorescence kinetic, PGE2 substrate. P15428. Potency, µM, usual class: inhibitors. actives 4.3% (n = 150,000)
# Target sequence (P15428 whole entry, looked up): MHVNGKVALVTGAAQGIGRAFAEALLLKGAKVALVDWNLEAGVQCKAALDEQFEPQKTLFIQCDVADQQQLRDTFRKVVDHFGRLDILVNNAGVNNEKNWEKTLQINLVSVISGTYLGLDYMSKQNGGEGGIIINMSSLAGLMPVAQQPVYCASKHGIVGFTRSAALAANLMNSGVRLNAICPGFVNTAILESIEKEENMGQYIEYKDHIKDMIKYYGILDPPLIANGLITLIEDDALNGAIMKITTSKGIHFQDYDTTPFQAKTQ
#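 NADH formation kinetics: reaction with 30 uM PGE2 and 1 mM NAD+ (final), 20 nM enzyme, Tris-HCl pH 8 with Tween 20, after 15 min compound preincubation at room temperature. Fluorescence change, last versus first of five reads.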
# Hits are given with their value; n = inactive; u = inconclusive; x = no result shown; [ ] = another dose, or the depositor's remark. A selection: hits, their analogues and other compounds. The true share with any hit is near 11%. Unless noted, the call rests on the fitted dose curve; in most records, active means well fitted inhibition curve with a large enough effect (not every such curve was filed as active); inconclusive means small, poorly fitted or top-dose-only effect, or another doubt; inactive means no such curve, though single readings can be large or run the other way.
SMILES,ALDH1A1 inh,IMPase Li inh,IMPase cell inh,PNC inhibitor,ALOX12 inhib,HPGD inh
COc1cc(OC)cc(C(=O)N2CCN(Cc3ccccc3C(F)(F)F)CC2)c1,14.1µM,x,n,u,n,x
O=C(CCc1ccccc1)NNC(=O)c1ccco1,n,n,n,n,n,28.2µM
COc1ccc(CCCc2nnc(SCC(=O)Nc3ccc(C)cc3)o2)cc1,x,x,n,x,x,x
Cc1ccc(-c2nc(N3CCOCC3)sc2C(=O)N2CCCCC2)cc1,7.94µM,n,n,n,n,n
C=CCn1c(Cc2cccc3ccccc23)n[nH]c1=S,n,n,x,n,n,28.2µM
CN1CCN(C(=O)/C=C/c2ccc3c(c2)OCO3)CC1,n,n,x,n,n,u
COc1cc(C)ccc1OCCOc1cc(C)ccc1Cl,u,n,n,n,u,2.2µM
CC(C)C[C@@H](CC(=O)N[C@@H](CCC(=O)O)CC(=O)O)NC(=O)[C@@H]1CCCC[C@H]1NC(=O)C[C@@H](NC(=O)C[C@H](Cc1ccccc1)NC(=O)[C@@H]1CCCC[C@H]1N)C(C)C,n,n,x,x,n,n
COc1ccc(C2=NN(C(N)=S)C(c3ccccc3)C2)cc1 (stereo unspecified),7.5µM,n,x,x,x,x
CCNc1nc(NC(C)(C)C)nc(N2CCCC2)n1,n,n,n,n,n,n
COc1ccc(C(=O)N2CCC[C@@]3(CCN(C)C3)C2)cc1,n,n,x,x,n,n
O=C1C2=C(Nc3ccccc3SC2c2ccccc2C(F)(F)F)c2ccccc21 (stereo unspecified),x,x,n,x,x,x
Cc1ccc(CNC(=O)CCCNS(=O)(=O)c2cccc3nonc23)cc1,7.1µM,n,n,n,n,n
COC(=O)C1=C(C)N(CCc2ccc(OC)c(OC)c2)C(=O)/C1=C\N(C)C,14.1µM,n,n,n,n,n
CC(C)n1c(-c2cccnc2)nc2cnccc21,n,n,n,-100,n,n
C=CCn1c(SCC(=O)N2CCCC2)nc2cc(C(=O)NCC3CCCO3)ccc2c1=O (stereo unspecified),u,n,n,n,n,u
COc1ccc(-c2ccc(SCC(=O)c3ccccc3)nn2)cc1OC,25µM,n,x,x,x,x
NS(=O)(=O)c1ccc(NC(=O)COC(=O)COc2ccc3ccccc3c2)cc1,n,n,x,x,x,x
Cc1cc(C(=O)COc2cccnc2[N+](=O)[O-])c(C)n1-c1ccccc1,20µM,n,x,u,n,n
COc1ccc(CCC(C)Nc2ccccc2F)cc1 (stereo unspecified),n,n,x,n,n,n
CCN(CC)S(=O)(=O)c1ccc2c(c1)[nH]c(=S)n2CC,18µM,n,x,x,x,x
CC(C)N1CCN(Cc2ccoc2)CC1CCO (stereo unspecified),n,n,x,x,x,x
COc1ccc2c(c1)CCc1c(C(=O)N3CCCCCC3)noc1-2,u,n,n,n,n,10µM
O=C(O)c1ccccc1NC(=O)N1c2ccccc2Sc2ccccc21,x,x,n,x,x,x
Cc1cc(C)nc(NC(=O)C2c3ccccc3Oc3ccccc32)n1,n,n,x,x,x,x
SMILES,ALDH1A1 inh,IMPase Li inh,IMPase cell inh,PNC inhibitor,ALOX12 inhib,HPGD inh
O=C1OCCC1Sc1nnc(-c2ccco2)o1 (stereo unspecified),n,n,n,-100.0,n,n
COc1ccc(-n2c3c(c(=O)[nH]c2=O)C(NC(=O)c2ccccc2Cl)(C(F)(F)F)C(=O)N3)cc1 (stereo unspecified),x,x,n,x,x,x
Cc1ccc(OCCOCCN(C)C)c(Cl)c1,n,n,x,-96,n,n
CC(=O)OC[C@@H]1O[C@@H](O/N=C2/C[C@@H](O)[C@@H](O)[C@@H]3[C@@H]4C(=O)N(C5CCCCC5)C(=O)[C@H]4CC[C@@H]23)[C@H](OC(C)=O)[C@H](OC(C)=O)[C@@H]1OC(C)=O,n[13.5 µM],x,x,x,x,x
CCC(C)Nc1nc(OCC(F)(F)F)nc(OCC(F)(F)F)n1 (stereo unspecified),n,n,n,n,n,n
CN(C)CCSCCO,n[13.5 µM],n,x,x,n[11.4 µM],n
O=[N+]([O-])c1cccc(/C=N\Nc2ccc3ccccc3n2)c1O,1.58µM,n,x,x,n[11.4 µM],n
S=C(c1ccc(Br)cc1)N1CCN(Cc2ccccc2)CC1,u,n,n,n,n,32µM
